Source: PubChem BioAssay (NCATS)
Records with an inconclusive call do not appear. Entries that show only a call come without a potency. Activity calls are given as the source filed them. Calls follow the shape of the dose curve; as a rule, active = well fitted inhibition curve with a large enough effect; inconclusive = small, poorly fitted or top-dose-only effect; inactive = no such curve, though single readings can be large or run the other way.

system: Zika virus NS2B-NS3 protease (linked construct); test: Primary screen NINDS Rhodamine qHTS for Zika virus inhibitors (AID 1347160); conditions: purified NS2B-NS3 protease, Rhodamine110 substrate fluorescence; series mostly up to 57.1 µM; also: nearly all actives have a fitted effect of over 55% in size
Summary of the method: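 Kinetic fluorescence (Ex 480 nm, Em 540 nm) over 15 min with 1.5 microM Rhodamine110 peptide and 25 nM linked protease.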
Potency is read from the fitted curve at half-maximal effect.

SMILES	Potency	activity change, negative = inhibition
C/C=C(\C)C(=O)O[C@H]1C=C(CO)C(=O)[C@H](OC(C)=O)[C@H]1C(C)C	inactive	
C=C1C(=O)O[C@@H]2/C=C(\C)CC/C=C(/C=O)[C@H](OC)[C@@H](OC(=O)C(C)C)[C@@H]12	inactive	
C=C1C(=O)OC[C@@H]1C/C=C(\C)CC1CC(C)C(=O)O1 (some centres undefined)	15.8 µM (active)	
O=C(Nc1ncc([N+](=O)[O-])s1)c1ccccc1O	22.4 µM (active)	
CCCc1cc(C)n(C)c(=O)c1CN(C)C(=O)c1cc(-c2ccc(N3CCN(C(C)C)CC3)nc2)cc2c1cnn2C(C)C	inactive	
C=C1[C@@H](OC(C)=O)CC[C@@]2(C)[C@@H](OC(C)=O)[C@H](OC(C)=O)C3=C(C)C[C@H](OC(=O)C(C)CC)[C@@H]([C@@H](OC(C)=O)[C@H]12)C3(C)C (some centres undefined)	inactive	
CC(=O)OC/C(=C/C(=O)O)CC[C@@H]1C(C=O)=CC[C@@H]2C(C)(C)CCC[C@@]12C	inactive	
Cc1cn(CCN2CCN(c3ccccc3-c3cc(C#N)cc(C(=O)NCCCN4CCCC4)c3)CC2)c2ccccc12	inactive	
C/C=C(\C)C(=O)OC1C[C@@]2(COC(C)=O)O[C@H]2/C=C\[C@@]2(C)O[C@@H]2[C@H]2OC(=O)C(COC(C)=O)=C12 (some centres undefined)	inactive	
CC1CC(=O)C2=C(C1)C1OC1C1(O)C2C(=O)c2cccc(O)c2C1O (centres undefined)	inactive	
COc1ccc([C@H]2OC[C@H]3O[C@@H](O[C@H]4[C@@H]2NC[C@@H]4O)[C@H](O)[C@H]3O)cc1	inactive	
CN(C)c1cccc(Oc2cnc(Nc3cccc(O)c3)nc2)c1	inactive	
C#CCOc1ccc2c(c1)c(-c1ccc(C(C)C)cc1)nc(=O)n2C(C)C	inactive	
COc1cc(OC)c(NC(=O)c2ccc(Cc3cc4c(cc3C)C(C)(C)CCC4(C)C)o2)c(OC)c1	inactive	
CN(C)CC1CCn2c(c(C3=C(c4cn(C)c5ccccc45)C(=O)NC3=O)c3ccccc32)C1 (centres undefined)	inactive	
O=S(=O)(NCc1ccccn1)c1ccc(Br)c2ccccc12	inactive	
CCOC(=O)c1cnn(-c2ccccc2)c1NC(=O)c1cc2nc(-c3ccco3)cc(C(F)(F)Cl)n2n1	inactive	
Cc1sc2c(c1C)C(c1ccc(Cl)cc1)=N[C@H](CC(=O)NCCCCNC(=O)COc1cccc3c1C(=O)N([C@H]1CCC(=O)NC1=O)C3=O)c1nnc(C)n1-2	inactive	
C/C=C(\C)C(=O)OC1C(C)C2(O)C(C=C(CO)CC3(O)C(=O)C(C)=CC32)C2C(C)(C)C12OC(C)=O (centres undefined)	inactive	
CC(=O)O[C@@H]1C[C@]2(C)[C@@]3(CCC4[C@@]5(C)CC[C@H](O[C@@H]6O[C@H](C(=O)O)[C@@H](O)[C@H](OC7OC(CO)C(O)C(O)[C@H]7O[C@@H]7O[C@@H](C)[C@H](O)[C@@H](O)[C@H]7O[C@@H]7OC[C@](O)(CO)[C@H]7O)[C@H]6OC6OC(CO)C(O)C(O)C6O)C(C)(C)C5CC[C@]42C)OC[C@@]12CCC(C)(C)CC23 (some centres undefined)		-13.3% [at 10.7 µM] (inactive)
NC(N)=N/N=C/c1ccccc1Cl	inactive	
C/C=C/[C@@H]1C=C[C@@H]2C[C@H](C)CC[C@H]2[C@]1(C)/C(O)=C1/C(=O)[C@@H](CO)N(C)C1=O	inactive	
C/C=C(\C)C(=O)OC1C(C)C2(O)C(C=C(CO)CC3(O)C(=O)C(C)=CC32)C2C(C)(C)C12OC(=O)C(C)C (centres undefined)	inactive	
COc1c(C(C)C)c(O)c(O)c2c1C(OC)[C@H]1OC(=O)[C@@]23CCCC(C)(C)[C@H]13 (some centres undefined)	inactive	
